# Measured values taken from the supplement of paper PMC10849652.
# Targets with a hit are over-represented here; the source holds about 7,900 in all. About 0.6% of all pairs of compound and target were hits. Values without a mark were called inactive.
# Tests used:
# Test in all cases: log2 fold change, soluble protein after heating vs DMSO (PISA); higher = thermal stabilisation; K562 cells, 10 uM, 30 min; active = over 0.2 and 3.5 SD of the protein, either way, in both replicates (recomputed)
# [1] = compound: CC[C@@H]1C(=O)N(C)c2cnc(Nc3ccc(C(=O)NC4CCN(C)CC4)cc3OC)nc2N1C1CCCC1
# Summary of the method: (§1)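 K562 cells (2×10^6 cells/mL) were treated with 10 μM compound for 30 min, and aliquots were heated for 3 min over 48°C-58°C. Pooled aliquots were extracted in PBS with 0.5% NP-40 at 4°C, and the supernatant after 21,000xg for 90 min was measured by TMTpro 16plex LC-MS/MS with channel sums equalised. Reported thermal stability, relative to control samples and from duplicates, is a log2 fold change.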
# [2] = compound: CC[C@@H]1C(=O)N(C)c2cnc(Nc3ccc(C(=O)N[C@H]4CC[C@H](N5CCN(CC6CC6)CC5)CC4)cc3OC)nc2N1C(C)C [volasertib]
# Summary of the method: as §1
# [3] = compound: CC[C@H](C)N1C=C(C2=C(C=C(C=C21)C3=CN=C(C=C3)N4CCNCC4)C(=O)NCC5=C(C=C(NC5=O)C)C)C
# Summary of the method: as §1
# [4] = compound: CC[C@H](C)[C@@H](C(=O)N[C@@H]([C@@H](C)O)C(=O)N[C@@H](CC(C)C)C(=O)[C@]1(CO1)C)NC(=O)[C@H]([C@@H](C)CC)N(C)C(=O)C [epoxomicin]
# Summary of the method: as §1
# [5] = compound: CCn1c(C(=O)N(C2CC2)C2CC2)cc2c3c(ncn3C)c(Nc3cc(C)n(C)n3)nc21
# Summary of the method: as §1
# [6] = compound: CCn1cc(-c2ccnc3[nH]c(-c4cccc(CN(C)C)c4)cc23)c(-c2ccc(NC(=O)N(C)C)cc2)n1
# Summary of the method: as §1
# [7] = compound: CN(C)CC(=O)Nc1ccc2[nH]c(=O)c3ccccc3c2c1
# Summary of the method: as §1
# [8] = compound: CN(CCOC1=CC=C(C=C1)C[C@H]2C(=O)NC(=O)S2)C3=CC=CC=N3 (racemic) [rosiglitazone]
# Summary of the method: as §1
# [9] = compound: CN1C2=C(C3=C1C(=O)N(N=C3)CC4=CC(=CC=C4)N)SC(=C2)S(=O)C
# Summary of the method: as §1
# [10] = compound: CN1CCC(CNc2ccc3ncc(-c4cccc(OC(F)(F)F)c4)n3n2)CC1
# Summary of the method: as §1
# Chain of UniProt Q96I24 (Q96I24 whole entry, looked up): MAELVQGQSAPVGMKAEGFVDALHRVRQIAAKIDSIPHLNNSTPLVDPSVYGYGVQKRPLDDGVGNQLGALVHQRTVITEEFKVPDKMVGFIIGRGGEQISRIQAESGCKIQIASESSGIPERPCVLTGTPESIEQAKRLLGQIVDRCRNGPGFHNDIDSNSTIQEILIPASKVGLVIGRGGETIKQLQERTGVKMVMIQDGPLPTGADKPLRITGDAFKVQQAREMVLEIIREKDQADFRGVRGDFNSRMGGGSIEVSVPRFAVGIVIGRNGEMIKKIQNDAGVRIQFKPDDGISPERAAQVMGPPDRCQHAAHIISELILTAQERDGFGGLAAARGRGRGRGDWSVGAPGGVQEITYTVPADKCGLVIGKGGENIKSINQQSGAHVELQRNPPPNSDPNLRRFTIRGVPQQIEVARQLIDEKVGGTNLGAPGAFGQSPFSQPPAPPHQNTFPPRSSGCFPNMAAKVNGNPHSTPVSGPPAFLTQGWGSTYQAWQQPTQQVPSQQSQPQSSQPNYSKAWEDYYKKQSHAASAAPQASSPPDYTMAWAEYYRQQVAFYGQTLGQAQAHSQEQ
# Chain of UniProt P30519 (P30519 whole entry, looked up): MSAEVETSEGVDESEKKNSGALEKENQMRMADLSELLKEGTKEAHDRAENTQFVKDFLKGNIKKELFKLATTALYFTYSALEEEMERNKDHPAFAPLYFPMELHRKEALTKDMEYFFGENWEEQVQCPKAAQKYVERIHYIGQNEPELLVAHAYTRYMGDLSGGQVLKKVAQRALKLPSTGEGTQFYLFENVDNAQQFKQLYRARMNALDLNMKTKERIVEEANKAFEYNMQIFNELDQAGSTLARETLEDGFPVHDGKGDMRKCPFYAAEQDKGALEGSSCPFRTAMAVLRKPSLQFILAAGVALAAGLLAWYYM
# Chain of UniProt Q13227 (Q13227 whole entry, looked up): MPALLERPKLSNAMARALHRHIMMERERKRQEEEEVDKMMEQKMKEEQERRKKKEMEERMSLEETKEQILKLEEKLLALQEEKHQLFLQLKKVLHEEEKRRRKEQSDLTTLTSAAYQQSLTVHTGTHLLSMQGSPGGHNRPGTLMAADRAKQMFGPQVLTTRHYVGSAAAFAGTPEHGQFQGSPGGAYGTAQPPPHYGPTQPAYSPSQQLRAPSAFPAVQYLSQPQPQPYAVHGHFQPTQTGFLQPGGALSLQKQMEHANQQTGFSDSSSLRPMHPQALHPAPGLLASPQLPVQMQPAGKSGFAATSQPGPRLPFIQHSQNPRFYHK
# Chain of UniProt Q9Y6M1 (Q9Y6M1 whole entry, looked up): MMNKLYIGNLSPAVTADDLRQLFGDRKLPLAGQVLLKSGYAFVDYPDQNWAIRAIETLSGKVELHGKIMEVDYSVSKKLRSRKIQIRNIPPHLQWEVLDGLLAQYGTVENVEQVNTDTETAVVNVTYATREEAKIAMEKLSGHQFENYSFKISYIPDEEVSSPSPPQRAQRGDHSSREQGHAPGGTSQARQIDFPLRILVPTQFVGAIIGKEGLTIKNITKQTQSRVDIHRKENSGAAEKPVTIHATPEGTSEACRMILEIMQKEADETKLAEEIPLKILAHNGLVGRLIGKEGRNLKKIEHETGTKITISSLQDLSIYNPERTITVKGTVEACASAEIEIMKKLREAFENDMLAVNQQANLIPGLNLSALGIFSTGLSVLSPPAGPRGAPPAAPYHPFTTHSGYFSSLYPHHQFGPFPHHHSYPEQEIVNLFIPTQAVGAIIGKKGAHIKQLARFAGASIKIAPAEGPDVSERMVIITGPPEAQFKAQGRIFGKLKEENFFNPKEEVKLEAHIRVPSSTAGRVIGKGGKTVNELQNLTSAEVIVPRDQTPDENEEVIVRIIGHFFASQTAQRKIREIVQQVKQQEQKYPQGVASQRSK
# Chain of UniProt Q92917 (Q92917 whole entry, looked up): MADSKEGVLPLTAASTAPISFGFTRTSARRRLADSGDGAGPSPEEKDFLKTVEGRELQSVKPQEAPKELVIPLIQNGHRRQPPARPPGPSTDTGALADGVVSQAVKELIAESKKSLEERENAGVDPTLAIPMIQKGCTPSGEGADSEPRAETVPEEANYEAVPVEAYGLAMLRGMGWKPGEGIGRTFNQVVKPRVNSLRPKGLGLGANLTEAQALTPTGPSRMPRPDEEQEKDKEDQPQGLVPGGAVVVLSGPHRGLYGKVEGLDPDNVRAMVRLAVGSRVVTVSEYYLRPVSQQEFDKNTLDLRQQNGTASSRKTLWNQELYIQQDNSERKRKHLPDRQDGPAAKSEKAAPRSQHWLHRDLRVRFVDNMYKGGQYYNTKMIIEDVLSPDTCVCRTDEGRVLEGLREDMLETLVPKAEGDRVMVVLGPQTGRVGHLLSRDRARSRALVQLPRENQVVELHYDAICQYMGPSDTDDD
# Chain of UniProt Q14687 (Q14687 whole entry, looked up): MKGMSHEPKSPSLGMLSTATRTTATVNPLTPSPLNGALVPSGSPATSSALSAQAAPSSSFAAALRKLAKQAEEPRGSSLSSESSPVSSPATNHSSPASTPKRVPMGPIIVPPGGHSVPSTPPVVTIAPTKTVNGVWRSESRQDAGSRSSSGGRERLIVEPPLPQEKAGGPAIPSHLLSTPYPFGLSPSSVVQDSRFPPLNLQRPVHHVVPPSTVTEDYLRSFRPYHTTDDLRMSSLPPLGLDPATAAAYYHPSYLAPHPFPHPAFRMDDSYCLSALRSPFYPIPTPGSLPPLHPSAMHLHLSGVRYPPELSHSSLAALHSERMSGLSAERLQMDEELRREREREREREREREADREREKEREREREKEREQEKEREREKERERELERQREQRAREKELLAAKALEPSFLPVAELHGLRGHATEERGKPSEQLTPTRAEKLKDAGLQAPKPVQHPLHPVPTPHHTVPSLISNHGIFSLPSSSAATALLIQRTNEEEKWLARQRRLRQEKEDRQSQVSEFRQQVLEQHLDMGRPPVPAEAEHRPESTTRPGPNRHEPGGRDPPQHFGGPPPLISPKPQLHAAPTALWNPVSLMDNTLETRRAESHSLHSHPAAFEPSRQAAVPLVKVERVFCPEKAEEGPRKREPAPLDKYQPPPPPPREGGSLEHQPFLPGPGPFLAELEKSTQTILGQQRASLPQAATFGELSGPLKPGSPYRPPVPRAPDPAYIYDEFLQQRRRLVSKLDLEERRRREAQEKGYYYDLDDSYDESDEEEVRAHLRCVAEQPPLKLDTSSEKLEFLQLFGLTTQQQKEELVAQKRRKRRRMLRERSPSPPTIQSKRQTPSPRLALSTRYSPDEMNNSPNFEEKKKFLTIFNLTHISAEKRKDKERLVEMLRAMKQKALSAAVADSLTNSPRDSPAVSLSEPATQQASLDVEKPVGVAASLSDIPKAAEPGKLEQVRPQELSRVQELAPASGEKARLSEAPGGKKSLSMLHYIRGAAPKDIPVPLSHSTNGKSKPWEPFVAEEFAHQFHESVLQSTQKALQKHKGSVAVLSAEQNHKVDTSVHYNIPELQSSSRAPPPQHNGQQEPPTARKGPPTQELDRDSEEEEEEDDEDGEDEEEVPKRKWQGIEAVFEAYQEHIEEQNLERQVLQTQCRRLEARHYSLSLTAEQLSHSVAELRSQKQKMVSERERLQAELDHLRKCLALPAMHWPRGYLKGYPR
# Chain of UniProt O14976 (O14976 whole entry, looked up): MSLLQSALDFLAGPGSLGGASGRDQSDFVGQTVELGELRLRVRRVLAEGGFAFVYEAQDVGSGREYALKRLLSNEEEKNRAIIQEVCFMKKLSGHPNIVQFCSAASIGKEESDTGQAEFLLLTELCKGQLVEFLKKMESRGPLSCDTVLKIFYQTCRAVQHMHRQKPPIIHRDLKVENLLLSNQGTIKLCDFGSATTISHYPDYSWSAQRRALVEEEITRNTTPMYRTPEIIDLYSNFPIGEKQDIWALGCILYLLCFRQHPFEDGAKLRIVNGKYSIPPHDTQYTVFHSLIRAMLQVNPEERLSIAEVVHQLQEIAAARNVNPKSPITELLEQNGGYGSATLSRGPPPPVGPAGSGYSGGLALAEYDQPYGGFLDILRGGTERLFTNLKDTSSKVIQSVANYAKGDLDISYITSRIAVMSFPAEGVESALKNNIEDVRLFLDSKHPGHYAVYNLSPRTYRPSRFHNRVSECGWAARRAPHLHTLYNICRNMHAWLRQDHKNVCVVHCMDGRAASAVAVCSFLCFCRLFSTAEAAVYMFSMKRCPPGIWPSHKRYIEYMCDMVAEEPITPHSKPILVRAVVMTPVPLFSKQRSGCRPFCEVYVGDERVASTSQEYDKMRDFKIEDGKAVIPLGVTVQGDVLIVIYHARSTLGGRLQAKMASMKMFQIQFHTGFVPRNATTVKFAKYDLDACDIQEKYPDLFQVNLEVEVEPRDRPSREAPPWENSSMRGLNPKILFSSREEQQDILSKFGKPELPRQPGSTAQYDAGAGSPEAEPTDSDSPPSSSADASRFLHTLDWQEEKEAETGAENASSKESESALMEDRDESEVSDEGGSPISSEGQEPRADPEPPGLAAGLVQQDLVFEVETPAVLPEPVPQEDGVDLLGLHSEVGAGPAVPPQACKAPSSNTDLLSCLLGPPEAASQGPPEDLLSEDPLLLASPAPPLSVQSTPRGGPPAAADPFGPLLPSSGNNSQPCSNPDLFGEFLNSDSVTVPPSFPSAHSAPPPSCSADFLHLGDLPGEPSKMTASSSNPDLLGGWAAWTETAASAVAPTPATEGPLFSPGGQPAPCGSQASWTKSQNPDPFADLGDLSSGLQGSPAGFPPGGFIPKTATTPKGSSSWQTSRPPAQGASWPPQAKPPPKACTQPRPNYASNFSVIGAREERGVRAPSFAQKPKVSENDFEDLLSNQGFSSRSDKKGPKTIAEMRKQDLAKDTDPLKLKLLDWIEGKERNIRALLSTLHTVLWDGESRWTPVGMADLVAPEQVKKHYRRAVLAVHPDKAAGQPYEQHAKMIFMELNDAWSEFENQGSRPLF
# Chain of UniProt Q9Y680 (Q9Y680 whole entry, looked up): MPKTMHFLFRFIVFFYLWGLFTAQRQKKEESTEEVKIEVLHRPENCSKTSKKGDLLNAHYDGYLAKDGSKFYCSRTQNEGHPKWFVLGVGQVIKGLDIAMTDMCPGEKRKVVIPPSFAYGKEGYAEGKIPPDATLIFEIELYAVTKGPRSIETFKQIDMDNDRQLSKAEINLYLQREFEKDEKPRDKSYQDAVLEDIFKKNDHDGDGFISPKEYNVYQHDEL
Target,log2 fold change [1],log2 fold change [2],log2 fold change [3],log2 fold change [4],log2 fold change [5],log2 fold change [6],log2 fold change [7],log2 fold change [8],log2 fold change [9],log2 fold change [10]
HOMER1 (UniProt Q86YM7),-0.018,0.024,-0.099,0.006,0.017,-0.025,0.018,-0.011,-0.018,0.033
GEMIN5 (UniProt Q8TEQ6),-0.122,-0.438 (active),0.034,-0.014,-0.007,0.042,0.015,0.046,0.019,-0.094
GLCCI1 (UniProt Q86VQ1),-0.048,0.108,0.15,-0.022,0.087,0.088,-0.035,-0.053,-0.023,-0.328 (active)
HMOX2 (UniProt P30519),-0.015,-0.251 (active),0.074,0.009,-0.054,-0.069,0.008,0.012,0.011,0.054
HNRNPC isoform 2 (UniProt P07910),0.238,0.276,0.017,-0.423,-0.19,0.147,-0.151,-0.129,0.467,-0.067
HDAC1 (UniProt Q13547),-0.025,-0.216,0.037,-0.006,-0.015,0.019,0.011,-0.027,0.001,-0.043
HSD17B12 (UniProt Q53GQ0),-0.046,-0.183,0,-0.013,-0.036,-0.104,0.01,-0.016,-0.039,0.037
FKBP7 (UniProt Q9Y680),0.035,0.021,0.015,-0.04,0.003,0.026,-0.042,-0.054,-0.001,0.191
ICMT (UniProt O60725),0.202,0.138,-0.027,-0.029,0.073,,0.061,0.033,-0.051,
IGF2BP2 (UniProt Q9Y6M1),0.176,-0.076,-0.063,-0.203,0.016,0.076,0.01,-0.044,0.432,-0.016
FUCA1 (UniProt P04066),-1.33 (active),-1.73 (active),-0.061,-0.03,0.007,-0.006,-0.025,-0.008,-0.017,-0.141
FYB1 isoform 3 (UniProt O15117),-0.018,-0.201,0.263,0.052,-0.057,-0.008,0.019,0.115,-0.068,-0.246
GTF2B (UniProt Q00403),-0.076,-0.323 (active),0.091,0.096,-0.04,-0.015,0.147,0.083,-0.002,-0.193
HSPA8 (UniProt E9PN89),0.167,0.114,-0.205,-0.278,-0.127,0.178,-0.139,0.049,,-0.154
GGA2 (UniProt Q9UJY4),0.022,0.059,0.038,-0.033,0.005,,-0.021,0.083,-0.02,
GPS2 (UniProt Q13227),0.151,-0.072,0.082,0.016,-0.011,,0.068,0.027,,
FANCD2 isoform 1 (UniProt Q9BXW9),-0.229,-0.251,0.118,-0.307,-0.04,-0.055,0.026,0.062,-0.009,-0.233

Target,log2 fold change [1],log2 fold change [2],log2 fold change [3],log2 fold change [4],log2 fold change [5],log2 fold change [6],log2 fold change [7],log2 fold change [8],log2 fold change [9],log2 fold change [10]
HADHA (UniProt P40939),0.03,0.469,0.107,0.055,0.231,-0.233,0.023,-0.019,-0.053,-0.334
FBXO6 (UniProt Q9NRD1),0.683 (active),0.696 (active),0.096,-0.029,-0.037,-0.038,0.036,0.006,0.005,0.366 (active)
HMGN2 (UniProt P05204),-0.083,0.073,-0.109,-0.082,0.054,-0.041,-0.081,-0.041,0.02,0.071
GBA2 (UniProt Q9HCG7),0,0.308 (active),-0.082,-0.062,-0.075,,0.027,-0.07,-0.085,
FUBP3 (UniProt Q96I24),0.061,-0.251 (active),0.045,0.021,0.025,0.064,-0.028,0.016,0.02,0.059
GAK (UniProt O14976),0.673,1.35,-0.401,-0.046,0.096,0.11,0.382,,-0.038,0.95
GPKOW (UniProt Q92917),-0.056,-0.217,0.101,-0.021,-0.063,-0.049,0.039,0.045,0.022,-0.248
HNRNPUL1 (UniProt M0R247),-0.072,0.16,-0.101,,0.121,,,,0.21,
IGF2 isoform 3 (UniProt P01344),,,,,-0.395,,-0.218,,0.135,
GREB1 (UniProt Q4ZG55),,,,-0.081,-0.108,,-0.095,,,
GBE1 (UniProt Q04446),0.042,-0.61 (active),,0.168,0.016,,0.058,-0.128,0.071,
HDAC10 (UniProt Q969S8),-0.113,-0.041,0.028,,-0.005,-0.179,0.224,0.12,-0.107,0.055
FOXO3 (UniProt O43524),-0.092,-0.061,,0.007,-0.213,-0.004,0.055,,0.158,-0.188
FAT1 (UniProt Q14517),,0.009,-0.048,-0.05,0.006,-0.018,0.07,0.095,-0.11,0.082
FIBP (UniProt O43427),0.164,-0.093,,-0.023,-0.026,-0.023,-0.043,-0.012,-0.072,-0.229
GNL3 (UniProt Q9BVP2),0.018,,-0.197,-0.06,,0.118,0.002,0.046,-0.103,0.081
GSE1 (UniProt Q14687),,,-0.003,,,,-0.117,0.151,-0.004,
